Assay outcomes (PubChem)
TDP1 cell CPT: growth inhibition of DT40 Tdp1-/-;hTDP1 cells with camptothecin (screen for TDP1 inhibitors) | chicken DT40 Tdp1-/-;hTDP1 cells + 20 nM CPT, ATP luminescence, 48 h | Potency, µM (highest dose often 46.2 µM), for inactives: top-dose activity change, negative = growth inhibition, hits mostly inhibitors | 420,000 compounds, 12% hits; further: potency means the concentration at half of the fitted maximal effect; on the % scale 0 is the no-effect control and ±100 the full control effect; nearly all actives have a fitted effect of over 55% in size
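Chicken DT40 Tdp1-/- cells stably complemented with human TDP1 were seeded at 400 cells/well in medium containing 20 nM camptothecin, exposed to pin-transferred compounds, and grown at 37 °C for at least 48 hr. Viability was read as ATP luminescence.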
TGFb inhibitor: blocks TGF-b signaling | HepG2 CAGA-GFP TGF-b/SMAD3 reporter, GFP fluorescence, 18 h; TGF-beta stimulated, 500 pg/mL final | Potency, µM (top dose mostly 46.1 µM), inactives show top-dose activity, negative = inhibition, usual class: inhibitors | 410,000 compounds, 1.2% hits; further: potency means the concentration at half of the fitted maximal effect; on the % scale 0 is the no-effect control and ±100 the full control effect; nearly all actives have a fitted effect of over 65% in size
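HEPG2 CAGA-GFP, 1000 cells/well; 2 h settle, 37 C; cpd via pin tool; TGF-b 500 pg/mL final; 18 h, 37 C; GFP imaging ex488/em500-530; %Activity normalised to -TGF-b and +DMSO controls; CRC fit, curve class.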
DT40 TDP1 no CPT: qHTS for Inhibitors of human tyrosyl-DNA phosphodiesterase 1 (TDP1): qHTS in cells in absence of CPT. DT40 Tdp1-/- hTDP1 cells, no CPT, ATP luminescence, 48 h. Potency, µM (top dose mostly 46.2 µM), for the others: top-dose activity change, negative = growth inhibition, hits mostly inhibitors. 420,000 compounds, 15% hits. AID 686978, 2013; further: potency means the concentration at half of the fitted maximal effect; on the % scale 0 is the no-effect control and ±100 the full control effect; nearly all actives have a fitted effect of over 55% in size
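A cellular qHTS used chicken DT40 cells lacking endogenous Tdp1 but carrying stably transfected human TDP1. Compounds were applied without camptothecin, and cell growth kinetics were judged by ATP-dependent luminescence after ≥48 hr.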
ASM inhibitor: blocks human secretory acid sphingomyelinase | P17405 | placental ASM, HMU-PC fluorogenic substrate, 60 min | Potency, µM (series often up to 57.5 µM), without a hit: top-dose activity change, negative = inhibition, usual class: inhibitors | 340,000 compounds, 0.006% hits | AID 504937; further: potency means the concentration at half of the fitted maximal effect
Target sequence (P17405 47-631 limits assumed): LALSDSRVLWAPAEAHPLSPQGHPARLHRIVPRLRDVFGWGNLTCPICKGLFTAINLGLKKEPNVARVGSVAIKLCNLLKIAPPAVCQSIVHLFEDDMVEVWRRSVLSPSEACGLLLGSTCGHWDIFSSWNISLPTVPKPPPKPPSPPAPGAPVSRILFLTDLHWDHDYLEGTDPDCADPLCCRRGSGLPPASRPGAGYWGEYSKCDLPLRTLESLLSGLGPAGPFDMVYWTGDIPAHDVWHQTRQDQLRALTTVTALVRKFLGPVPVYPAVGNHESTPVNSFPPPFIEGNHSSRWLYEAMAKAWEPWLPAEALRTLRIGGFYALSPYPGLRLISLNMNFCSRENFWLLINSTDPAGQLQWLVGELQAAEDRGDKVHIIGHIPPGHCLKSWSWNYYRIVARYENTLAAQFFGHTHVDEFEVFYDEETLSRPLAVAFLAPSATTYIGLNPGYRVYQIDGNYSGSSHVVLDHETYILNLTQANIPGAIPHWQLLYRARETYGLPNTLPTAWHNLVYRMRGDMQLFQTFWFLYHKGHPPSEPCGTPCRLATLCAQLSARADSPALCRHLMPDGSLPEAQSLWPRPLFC
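Fluorescence read-out (Ex 386 nm, Em 447 nm) after stopping the reaction at pH 10. Enzyme: ASM from human placenta; substrate HMU-PC0, 9 uM final; 60 min, 37 °C. Compound preincubation 10 min, ambient temperature.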
IL-1B inflam inh: blocks inflammasome-driven IL-1 beta release | THP-1 LPS/ATP IL-1B secretion, AlphaLISA, 16 h; hits give low values | activity change, % at 57.5 µM | 360,000 compounds, 4.7% hits | AID 743279; in the data active means activity change below about -50%; inconclusive means mostly about -30% to -49%; further: on the % scale 0 is the no-effect control and ±100 the full control effect
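THP-1 cells pretreated 1 hr with compounds (up to 57.5 uM final), then stimulated with LPS (250 ng/mL final) plus ATP (1.25 mM final); secreted IL-1B measured by AlphaLISA after 16 hr, decreased signal indicating inhibition.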
HepG2 tox: kills HepG2 cells in TGF-b inhibitor counter-screen. AID 588856. Potency, µM (series often up to 46.1 µM), for the others: at the top dose activity change, negative = cytotoxicity, hits mostly cytotoxic. 410,000 compounds, 0.76% hits. HepG2 CAGA-GFP viability, ATP luminescence, 18 h; further: potency means the concentration at half of the fitted maximal effect
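CellTiter-Glo luminescence gave cytotoxicity after 18 hours at 37 degrees C. The cells were HepG2 CAGA-GFP in 1% FBS DMEM, stimulated with 500 pg/mL TGF-beta after compound addition. %Activity was normalised to no-cell wells (complete cell-killing) and DMSO (no toxicity), and curves were fitted and classified.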
An asterisk follows results filed as active; i = inactive; u = inconclusive; x = no result shown; [ ] = dose if it differs, or a comment. The list is not random: actives were taken first. Their share in the collection is about 19%. Unless noted, the call rests on the fitted dose curve; in most records, active means well fitted curve in the direction sought with a large enough effect; inconclusive means small, poorly fitted or top-dose-only effect, or another doubt; inactive means no such curve, though single readings can be large; an effect the other way counts as inactive or inconclusive.

SMILES	TDP1 cell CPT	TGFb inhibitor	DT40 TDP1 no CPT	ASM inhibitor	IL-1B inflam inh	HepG2 tox
CC1CCC(C(=O)NC(C(=O)OCC(=O)c2ccccc2)C(C)C)CC1 (stereo not given)	18µM*	0%	18µM*	x	x	-24%
Nc1ccccc1N=Nc1ccccc1N	u	u	-28%	1%	-6	-34%
COc1ccc(NC(=S)N(CCCN2CCC(C)CC2)Cc2cccs2)cc1	-10%	u	u	1%	-51*	-29%
O=C(CSc1c2c(nc3ccc(Cl)cc13)CCCC2)N1CCN(c2cccc(Cl)c2)CC1	16µM*	-55%	u	x	x	-50%
O=C(COc1cccc(Br)c1)Nc1ccc(N2CCOCC2)cc1N1CCOCC1	18µM*	-8%	u	-7%	15	-16%
COc1ccc(/C=C/C(=O)Nc2ccc(N3CCOCC3)cc2)cc1	5%	-2%	u	-2%	10	0%
Cc1cc(C)n2c(Nc3c(C)cccc3C)c(-c3ccccn3)nc2n1	5.8µM*	x	7.3µM*	x	183	x
O=C(COc1ccccc1)NCCc1csc(-c2ccc(F)cc2)n1	15µM*	1%	u	x	x	-18%
COc1ccc2nc(NC(=O)C3CSC4(C)CCC(=O)N34)sc2c1 (stereo not given)	-4%	0%	u	-2%	u	11%
CCN1C(=O)c2ccccc2S(=O)c2ccc(C(=O)N3CCN(c4ccccc4OC)CC3)cc21 (stereo not given)	u	-18%	u	x	x	4%
COc1ccc(-c2cn3c(n2)sc2cc(C(=O)NC4CCCc5ccccc54)ccc23)cc1 (stereo not given)	8.2µM*	-25%	5.8µM*	x	x	-17%
Cc1ccc(-n2nc(CO)c(C(=O)NC(C)CCCc3ccccc3)n2)cc1 (stereo not given)	u	0%	21µM*	x	x	-36%
Cc1ccc(S(=O)(=O)N2CCN(c3nc4ccccc4nc3-n3nc(C)cc3C)CC2)cc1	u	-16%	u	165%	-4	-1%
C#CCOCCOCCOCCNc1nc(N2CCN(C(=O)CCCCCCCCCCNC(=O)[C@H](CCCCN)n3cc(CCO)nn3)CC2)nc(N2CCN(C(=O)CCCCCCCCCCNC(=O)[C@H](CCCCN)n3cc(C[C@@H](C)CC)nn3)CC2)n1	u	u	u	-13%	-20	-75%
CCCN(CCC)C(=O)CN1C(=O)CSc2ccc(S(=O)(=O)N3CCC(C)CC3)cc21	u	u	u	x	x	-30%
COc1ccc(CC(N)c2csc(Nc3ccc(S(C)(=O)=O)cc3)n2)cc1 (stereo not given)	u	-3%	23µM*	x	-14	-17%
CC(O)(c1ccc(F)c(F)c1)c1nc(-c2ccccc2)cs1 (stereo not given)	u	u	13µM*	x	-10	-32%
CCn1c(C)c(/C=N/Nc2nc3ccccc3s2)c2ccccc21	18µM*	-3%	18µM*	-15%	u	-52%
O=C(COC(=O)COc1cccc(F)c1)Nc1nc2ccccc2s1	-7%	25%	-15%	0%	-4	-3%
C=CCNC(=S)Nc1sc2c(c1C(N)=O)CCCC2	u	-23%	u	21%	-27	11µM*
CC12CCC(C(=NO)C1=NO)C2(C)C (stereo not given)	2%	18%	-13%	1%	1	-1%
Cc1ccc(OCc2ccc(C(=O)NCC3CCCO3)cc2)cc1C (stereo not given)	u	0%	u	4%	3	-17%
Cc1ccc(-n2nc3ccc(NC(=O)c4cc5ccccc5o4)cc3n2)cc1	-23%	-6%	u	x	x	-12%
COCCCNc1c2c(nc3ccccc13)CCC2	u	-8%	u	x	33	-1%
CCn1cc(Cl)c(C(=O)N2N=C(c3ccc4ccccc4c3)CC2c2ccccc2O)n1 (stereo not given)	u	7.1µM*	15µM*	-30%	u	-45%
SMILES	TDP1 cell CPT	TGFb inhibitor	DT40 TDP1 no CPT	ASM inhibitor	IL-1B inflam inh	HepG2 tox
COc1ccccc1-c1cc(C(=O)N/N=C/C=C/c2ccccc2[N+](=O)[O-])c2ccccc2n1	18µM*	-10%	21µM*	-10%	-51*	-35%
COc1ccccc1C(=O)Nc1ccc(Br)cc1C	-4%	4%	-21%	-7%	-1	-3%
COc1ccc(/C=C(\NC(=O)c2ccco2)C(=O)NCc2ccco2)cc1	-10%	2%	u	-3%	-6	17%
COc1ccccc1CCNC(=O)C1CCN(c2nnc(-n3cccc3CNc3ccc(C)cc3)s2)CC1	18µM*	0%	23µM*	x	x	-29%
CCOc1ccc(S(=O)(=O)N2CCCCC2)cc1NC(=O)CN1C(=O)NC(CC)(c2ccccc2)C1=O (stereo not given)	u	-7%	u	-5%	-3	2%
COc1ccc(CCNCc2csc3nc4ccccc4n23)cc1OC	12µM*	u	9.2µM*	0%	-7	-11%
CCn1c(=N)c(C(=O)NC)cc2c(=O)n3cccc(C)c3nc21	u	u	16µM*	i	-21	-22%
CCN1CCN(c2ccc(S(=O)(=O)N3CCCCC3)cc2NC(=O)/C=C/c2ccc(OC)c(OC)c2)CC1	u	0%	u	4%	-5	-19%
O=C(CSc1nc(O)c(Cc2ccccc2)c(=O)[nH]1)c1ccccc1	u	-2%	2.1µM*	-3%	3	3%
C/C=C/COc1nc2c(c(=O)n(C)c(=O)n2C)n1C	23µM*	8%	15µM*	-2%	-6	22%
Cc1ccc2oc(=O)n(Cc3ccc(F)cc3)c2c1	-4%	7%	-21%	-4%	-15	-23%
CCOC(=O)C1CCN(C(=O)COC(=O)CNS(=O)(=O)c2ccc(SC)c([N+](=O)[O-])c2)CC1	-21%	u	-14%	x	18	-24%
CCC(=O)N1CCN(c2ccc(NC(=O)c3cc4ccccc4o3)cc2)CC1	u	0%	18µM*	-3%	-30	1%
CC1=NN(C(=O)COc2cc(C)ccc2C(C)C)C(O)(c2ccccc2)C1 (stereo not given)	5.8µM*	u	26µM*	-1%	-22	-42%
COc1ccc(OCC(=O)N/N=C\c2ccco2)cc1	-10%	u	-13%	-5%	-25	4%
Cc1sc2ncnc(NCCCN3CCCC3=O)c2c1C	-4%	12%	2%	3%	-1	-11%
CCOC(=O)C1CCCN(C(=O)Cc2ccc(OC)c(OC)c2)CC1 (stereo not given)	-14%	-6%	u	x	41	-6%
